# In PubChem BioAssay (NCATS):
# A number with no mark means an inactive call. Active and inactive are the calls of the source. Calls come from the whole dose curve; as a rule, active = well fitted curve in the direction sought with a large enough effect; inconclusive = small, poorly fitted or top-dose-only effect, or another doubt; inactive = no such curve, though single readings can be large or run the other way.
# Biological target: Guanine nucleotide-binding protein G(i) subunit alpha-1 (Homo sapiens) (UniProt P63096)
# Experiment: qHTS Assay for Inhibitors of RGS12 GoLoco Motif Activity (Green Fluorophore) (AID 879);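 for activity, negative = inhibition: 0% = labeled peptide with Gαi1 and full inhibition = labeled peptide alone without protein; negative values mean loss of peptide binding seen as reduced polarization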
# Conditions: Galphai1/FITC-RGS12 GoLoco peptide, fluorescence polarization; series mostly up to 57.1 µM; activity, negative = inhibition: at the top concentration
# Procedure, shortened: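 A drop in FITC polarization marked displacement of the FITC-tagged RGS12 GoLoco peptide (10 nM) from Gαi1 (50 nM). Compounds were incubated 10 min at room temperature in Tris pH 7.5 buffer containing 150 mM NaCl, 0.1 mM GDP and 0.05% NP40; unlabeled peptide titration served as control.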
# Potency is the fitted concentration of half-maximal effect.
# Guanine nucleotide-binding protein G(i) subunit alpha-1 (Homo sapiens), sequence (P63096 whole entry, looked up): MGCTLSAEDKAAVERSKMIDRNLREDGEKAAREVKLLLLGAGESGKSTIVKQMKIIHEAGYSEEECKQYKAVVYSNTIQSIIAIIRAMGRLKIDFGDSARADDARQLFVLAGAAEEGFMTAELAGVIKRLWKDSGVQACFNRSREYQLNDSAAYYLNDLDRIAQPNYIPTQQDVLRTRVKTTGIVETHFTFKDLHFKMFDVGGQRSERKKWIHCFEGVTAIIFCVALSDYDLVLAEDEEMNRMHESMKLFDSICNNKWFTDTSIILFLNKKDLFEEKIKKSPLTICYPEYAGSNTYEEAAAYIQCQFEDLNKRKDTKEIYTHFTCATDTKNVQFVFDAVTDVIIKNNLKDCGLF
SMILES,"activity, negative = inhibition [%]",Potency
CCN(CC)CC(=O)Nc1c(C)cccc1C,-0.865,
Cc1nc2c([nH]1)c(=O)n(C)c(=O)n2Cc1ccco1,-12.5,
O=C(CCNNC(=O)c1ccncc1)NCc1ccccc1,-16.3,
N[C@@H](COP(=O)(O)O)C(=O)O,-16.4,
CN1CCN(C2=Nc3ccccc3Oc3ccc(Cl)cc32)CC1,2.05,
CCN(CC)CCNC(=O)c1ccc(NC(C)=O)cc1,3.65,
CN/C(=C\[N+](=O)[O-])NCCSCc1ccc(CN(C)C)o1,-11.3,
CN(C)CCCN1c2ccccc2Sc2ccccc21,-2.31,
Cc1ccc(S(=O)(=O)NC(=O)NN2CCCCCC2)cc1,-23.1,
CCN(CC)CCOCCOC(=O)C1(c2ccccc2)CCCC1,-12.7,
C[n+]1cc2c3c(ccc2c2ccc4cc5c(cc4c21)OCO5)OCO3,,12.6 µM (active)
CCn1nc(C(=O)O)c(=O)c2cc3c(cc21)OCO3,-1.73,
CN(C)CCOC(=O)COc1ccc(Cl)cc1,5.32,
CCCCNc1ccc(C(=O)OCCN(C)C)cc1,-7.48,
CNCCCN1c2ccccc2CCc2ccccc21,-14.5,
